From PubChem BioAssay
Several values for one entry are separate records, joined by “and”; a condition that tells them apart may be missing. Equal values may be shown once. Activity calls are given as the source filed them.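 The calls were made as follows, unless noted: active = luciferase signal above three times the same-plate solvent-only control wells; inactive = the rest.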

Test system: not listed separately
Test: phospholipid biosynthesis inhibitors in animal cells, primary screen, cell-based, LOPAC library, screen 4 (AID 1347384; call rule not given here)
Settings: phospholipid biosynthesis inhibition screen, at 10 µM

Row | Compound | outcome
1 | O=C(O)c1cc([N+](=O)[O-])ccc1NCCCc1ccccc1 | inactive
2 | O=c1c(-c2ccc(O)cc2)coc2cc(O)ccc12 | inactive
3 | CC(CCc1ccc(O)cc1)NCCc1ccc(O)c(O)c1 (stereo not drawn) | inactive
4 | NC(=O)c1cccc(N)c1 | inactive
5 | CCN1CCCC1CNC(=O)c1cc(S(N)(=O)=O)ccc1OC (stereo not drawn) | inactive
6 | CCOC(=O)C1=C(O)C(=O)N(Cc2ccccc2)C1 | inactive

Test system: not listed separately
Test: survival rescue of mitochondrial mutant cells in low glucose, primary screen, MELAS cybrids, Rieske KO mouse fibroblasts, CellTiter-Glo (AID 1508586;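 active = mean z-score across replicates of 1.96 or higher in either the MELAS or the Rieske mutant cell line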;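 also: z relative to plate mean and SD of compound and empty wells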)
Settings: MELAS cybrid survival, CellTiter-Glo 48 h, stronger effect = higher value

Row | Compound | z-score
7 | O=c1c(-c2ccc(O)cc2)coc2cc(O)ccc12 | -0.189 (inactive)
8 | CC(CCc1ccc(O)cc1)NCCc1ccc(O)c(O)c1 (stereo not drawn) | 0.557 (inactive) and -0.473 (inactive)
9 | NC(=O)c1cccc(N)c1 | -0.453 (inactive) and -0.332 (inactive)
10 | CCN1CCCC1CNC(=O)c1cc(S(N)(=O)=O)ccc1OC (stereo not drawn) | -0.0383 (inactive) and -0.359 (inactive)

Same assay, conditions: Rieske KO mouse fibroblast survival, CellTiter-Glo 72 h

Row | Compound | z-score
11 | O=c1c(-c2ccc(O)cc2)coc2cc(O)ccc12 | -0.724
12 | CC(CCc1ccc(O)cc1)NCCc1ccc(O)c(O)c1 (stereo not drawn) | -0.00496 and 0.199
13 | NC(=O)c1cccc(N)c1 | 0.178 and -0.721
14 | CCN1CCCC1CNC(=O)c1cc(S(N)(=O)=O)ccc1OC (stereo not drawn) | 0.0677 and 0.0684

Target: NAD(+) hydrolase SARM1 (Homo sapiens) (UniProt Q6SZW1)
Sequence (Q6SZW1 whole entry, looked up): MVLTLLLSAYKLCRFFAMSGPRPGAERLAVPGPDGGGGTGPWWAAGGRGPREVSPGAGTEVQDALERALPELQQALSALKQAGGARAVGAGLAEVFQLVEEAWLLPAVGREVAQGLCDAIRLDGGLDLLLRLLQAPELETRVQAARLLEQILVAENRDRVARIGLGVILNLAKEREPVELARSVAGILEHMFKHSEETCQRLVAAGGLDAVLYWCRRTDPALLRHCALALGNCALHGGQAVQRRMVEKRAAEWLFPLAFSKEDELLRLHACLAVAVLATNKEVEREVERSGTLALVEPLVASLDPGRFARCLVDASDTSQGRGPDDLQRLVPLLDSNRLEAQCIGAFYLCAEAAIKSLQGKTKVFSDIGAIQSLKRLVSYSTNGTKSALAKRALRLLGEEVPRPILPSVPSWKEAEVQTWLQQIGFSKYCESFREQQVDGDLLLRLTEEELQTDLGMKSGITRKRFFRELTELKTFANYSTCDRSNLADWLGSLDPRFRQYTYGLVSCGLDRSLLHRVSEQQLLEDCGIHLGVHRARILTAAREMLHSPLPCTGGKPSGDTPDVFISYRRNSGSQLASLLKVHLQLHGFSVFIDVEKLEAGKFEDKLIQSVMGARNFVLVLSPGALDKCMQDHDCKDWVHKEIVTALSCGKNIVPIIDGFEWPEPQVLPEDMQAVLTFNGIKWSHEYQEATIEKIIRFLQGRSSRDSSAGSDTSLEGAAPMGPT
Test: SARM1 TIR NADase inhibitors, cell lysate, NAD-Glo luminescence (AID 1508614;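 active = compound whose remaining NAD level is above about 45 nM, limit read from the data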;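 also: higher remaining NAD means stronger inhibition of SARM1 NADase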)
Settings: SAM-TIR HEK293T lysate NADase, at 1 µM, stronger effect = higher value

Row | Compound | remaining NAD
15 | CC(CCc1ccc(O)cc1)NCCc1ccc(O)c(O)c1 (stereo not drawn) | 10 nM (inactive)
16 | CCN1CCCC1CNC(=O)c1cc(S(N)(=O)=O)ccc1OC (stereo not drawn) | 10 nM (inactive)
17 | CCCC(=O)Nc1ncnc2c1ncn2[C@@H]1O[C@@H]2COP(=O)(O)O[C@H]2[C@H]1OC(=O)CCC | 10 nM (inactive)

Target: Mitogen-activated protein kinase 7 (Homo sapiens) (UniProt Q13164)
Sequence (Q13164 whole entry, looked up, the tested form may be a part): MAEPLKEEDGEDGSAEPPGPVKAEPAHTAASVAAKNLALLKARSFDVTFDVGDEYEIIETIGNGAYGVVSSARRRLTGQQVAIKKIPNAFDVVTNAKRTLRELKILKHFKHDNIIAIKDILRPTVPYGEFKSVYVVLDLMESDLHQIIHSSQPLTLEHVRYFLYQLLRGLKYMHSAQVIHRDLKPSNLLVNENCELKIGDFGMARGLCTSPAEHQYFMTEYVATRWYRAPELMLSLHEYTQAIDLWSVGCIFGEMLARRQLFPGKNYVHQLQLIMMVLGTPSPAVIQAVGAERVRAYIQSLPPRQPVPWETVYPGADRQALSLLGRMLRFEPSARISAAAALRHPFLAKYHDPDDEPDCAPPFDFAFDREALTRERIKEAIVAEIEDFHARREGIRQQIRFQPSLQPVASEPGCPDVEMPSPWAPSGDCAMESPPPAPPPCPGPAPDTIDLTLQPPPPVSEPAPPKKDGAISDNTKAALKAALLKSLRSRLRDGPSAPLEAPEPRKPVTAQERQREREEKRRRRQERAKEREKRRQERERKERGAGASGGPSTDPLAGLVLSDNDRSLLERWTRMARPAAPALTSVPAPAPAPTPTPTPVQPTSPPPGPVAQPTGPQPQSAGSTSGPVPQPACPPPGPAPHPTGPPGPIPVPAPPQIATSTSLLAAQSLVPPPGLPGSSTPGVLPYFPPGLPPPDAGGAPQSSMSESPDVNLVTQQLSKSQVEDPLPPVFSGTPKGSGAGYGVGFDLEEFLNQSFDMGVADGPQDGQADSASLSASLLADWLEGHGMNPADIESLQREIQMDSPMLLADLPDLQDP
Test: ERK5 transactivation activators in reporter cells, primary screen, cell-based, HTS (AID 1508626);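 also: luciferase driven by Gal4-ERK5 fusion binding five Gal4 sites before minimal TATA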
Settings: HeLa Gal4-ERK5 transactivation, 18 h, at 5 µM, stronger effect = higher value

Row | Compound | luciferase signal
18 | COc1cc(O)c(C(C)=O)c(OC)c1 | 8 AU (inactive)
19 | COc1c2ccoc2c(OC)c2oc(=O)ccc12 | 432 AU (active)
20 | N#Cc1ccc2c(c1)N(CCCN1CCC(O)CC1)c1ccccc1S2 | 96 AU (inactive)
21 | Oc1cc(O)c2c(c1)O[C@H](c1cc(O)c(O)c(O)c1)[C@H](O)C2 | 172 AU (inactive)
22 | O=c1c(-c2ccc(O)cc2)coc2cc(O)ccc12 | 120 AU (inactive)
23 | O=c1[nH]c2cc(Cl)c(Cl)cc2[nH]c1=O | 40 AU (inactive)
24 | O=C(O)CCCCCCCCCCCCC1C=CCC1 (stereo not drawn) | 20 AU (inactive)
25 | CC(CCc1ccc(O)cc1)NCCc1ccc(O)c(O)c1 (stereo not drawn) | 56 AU (inactive)
26 | CC(C)=CCc1c2c(c3occ(-c4ccc(O)c(O)c4)c(=O)c3c1O)C=CC(C)(C)O2 | 108 AU (inactive)
27 | NC(=O)c1cccc(N)c1 | 104 AU (inactive)
28 | COc1ccc([C@H]2Oc3cc(OC)cc(OC)c3C[C@H]2O)cc1 | 84 AU (inactive)
29 | CCN1CCCC1CNC(=O)c1cc(S(N)(=O)=O)ccc1OC (stereo not drawn) | 56 AU (inactive)
30 | COc1c(OC)c2occc2c2oc(=O)ccc12 | 28 AU (inactive)
31 | NC1(C(=O)O)CCCC1 | 76 AU (inactive)
32 | COc1ccc(C(=O)CC(=O)O)c2c1C=CC(C)(C)O2 | 60 AU (inactive)
33 | COC1=CC(=O)C=C(OC)C1=O | 112 AU (inactive)
34 | CON | 124 AU (inactive)

Row | Compound | luciferase signal
35 | COc1c2ccoc2nc2c(OC)c(OCC(O)C(C)(C)O)ccc12 (stereo not drawn) | 28 AU (inactive)
36 | O=C1C=CC(=C(c2ccc(O)cc2)c2ccc(O)cc2)C=C1 | 148 AU (inactive)
37 | COc1cc(OC)c2ccc(=O)oc2c1 | 64 AU (inactive)
38 | O=C1c2ccc(O)c(O)c2C(=O)c2c(O)ccc(O)c21 | 76 AU (inactive)
39 | Cc1cc(=O)oc2c(O)c(O)ccc12 | 44 AU (inactive)
40 | COc1ccc2c(c1)OC1(O)COc3cc(OC)c(OC)cc3C1=C2 (stereo not drawn) | 108 AU (inactive)
41 | O=C(O)c1cc(=O)c2cccc(O)c2[nH]1 | 100 AU (inactive)
42 | O=C(O)c1cc2ccccc2[nH]1 | 36 AU (inactive)
43 | NC1=NCCN1CC(=O)O | 48 AU (inactive)
44 | CC(C)[C@@H]1CC[C@@H](C)CC1=O | 52 AU (inactive)
45 | C[C@@]12C(=O)OC(=O)[C@]1(C)[C@H]1CC[C@@H]2O1 | 52 AU (inactive)
46 | CCCC(=O)Nc1ncnc2c1ncn2[C@@H]1O[C@@H]2COP(=O)(O)O[C@H]2[C@H]1OC(=O)CCC | 68 AU (inactive)
47 | COc1ccc2c(c1)OC/C(=C\c1ccc(OC)c(O)c1)C2=O | 88 AU (inactive)
48 | CC(=O)c1c(O)c(C)c(O)c2c1OC1=CC(=O)C(C(C)=O)C(=O)C12C (stereo not drawn) | 80 AU (inactive)
49 | O=C(/C=C/c1ccccc1)c1ccc(O[C@@H]2O[C@H](CO)[C@@H](O)[C@H](O)[C@H]2O)cc1O | 76 AU (inactive)
50 | CC(=O)N[C@@H]1[C@@H](O)[C@H](O)[C@@H](CO)O[C@H]1O | 64 AU (inactive)

Test system: not listed separately
Test: viability rescue of complex I mutant cybrids, primary screen, cell-based, galactose medium, ATP luminescence (AID 1645843;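 active = z-score of at least 1.8 in each of two replicates, scored against plate mean and spread of sample wells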;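 also: positive z means more ATP and so rescue of galactose-driven cybrid death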)
Settings: complex I mutant cybrid cells, 72 h, stronger effect = higher value

Row | Compound | z-score
51 | O=C(O)c1cc([N+](=O)[O-])ccc1NCCCc1ccccc1 | 0.305 (inactive) and -0.425 (inactive)
52 | O=c1c(-c2ccc(O)cc2)coc2cc(O)ccc12 | 0.775 (inactive) and 0.485 (inactive)
53 | CC(CCc1ccc(O)cc1)NCCc1ccc(O)c(O)c1 (stereo not drawn) | -1.02 (inactive) and -0.96 (inactive) and -2.02 (inactive)
54 | NC(=O)c1cccc(N)c1 | 0.345 (inactive) and 1.35 (inactive)
55 | CCN1CCCC1CNC(=O)c1cc(S(N)(=O)=O)ccc1OC (stereo not drawn) | 0.32 (inactive) and 0.4 (inactive) and 0.185 (inactive)
56 | C[C@@]12C(=O)OC(=O)[C@]1(C)[C@H]1CC[C@@H]2O1 | -0.755 (inactive)
57 | CCCC(=O)Nc1ncnc2c1ncn2[C@@H]1O[C@@H]2COP(=O)(O)O[C@H]2[C@H]1OC(=O)CCC | 0.335 (inactive)
58 | CCOC(=O)C1=C(O)C(=O)N(Cc2ccccc2)C1 | 0.685 (inactive) and -0.055 (inactive)
